# Laboratory results reported in PubChem BioAssay (Tox21).
# A number with no mark means an inactive call. Results filed as inconclusive are left out. Where a call stands in place of a potency, no number is given. Calls of active or inactive are those of the source. Unless noted, the call rests on the fitted dose curve; in most records, active means well fitted curve in the direction sought with a large enough effect in the repeat runs; inconclusive means weak or mixed curves; inactive means no such curve, though single readings can be large; an effect the other way counts as inactive or inconclusive.
# What was measured:
# [1] = qHTS assay for small molecules that induce genotoxicity in human embryonic kidney cells expressing luciferase-tagged ATAD5 (AID 651632); further: nearly all actives have a fitted effect of over 15% in size
# Summary of the method: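 Reporter cells (HEK293T) express luciferase-tagged ATAD5, a protein that accumulates after DNA damage. Treat 16 hr at 37C/5% CO2, add Amplite, wait 30 min at RT, and read luminescence.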
# [2] = qHTS assay for small molecule agonists of the p53 signaling pathway - cell viability (AID 651633; calls by dose curve; further: nearly all actives have a fitted effect of over 30% in size; further: potency means the concentration at half of the fitted maximal effect;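 on activity change, negative = cytotoxicity: p53RE-bla HCT reporter cells with a stable beta-lactamase p53 reporter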)
# Summary of the method: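 p53RE-bla cells were treated with compound for 16 hours at 37 C. Cytotoxicity was then measured as CellTiter-Glo luminescence after 30 min at room temperature.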
# [3] = qHTS assay for small molecules that induce genotoxicity in human embryonic kidney cells expressing luciferase-tagged ATAD5 - cell viability (AID 651634; calls by dose curve; further: nearly all actives have a fitted effect of over 25% in size; further: potency means the concentration at half of the fitted maximal effect)
# Summary of the method: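 Seeding of 2,000 HEK293T ATAD5-luciferase cells per well preceded pin-tool compound transfer. Plates sat 15.5 hr at 37C under 5% CO2, then fluorescence was read after 30 min with CellTiter-Fluor.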
# [4] = qHTS assay for small molecule disruptors of the mitochondrial membrane potential (AID 720635); further: potency means the concentration at half of the fitted maximal effect
# Summary of the method: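 HepG2 cells exposed to compound 1 hr at 37C, then Mito-MPS dye 30 min. Ratio read of aggregate (540/590 nm) versus monomer (490/535 nm) fluorescence.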
# [5] = qHTS assay to test for compound auto fluorescence at 590 nm (red) in HepG2 cells (AID 720674)
# Summary of the method: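 Fluorescence at 590 nm emission following 540 nm excitation was recorded from HepG2 wells one hour after compound transfer, with DMSO-only wells as vehicle and Rose Bengal sodium equivalency as the scale.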
# [6] = qHTS assay to test for compound auto fluorescence at 535 nm (green) in HepG2 cells (AID 720675)
# [7] = qHTS assay to test for compound auto fluorescence at 460 nm (blue) in HEK293 cells (AID 720678)
# Summary of the method: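 HEK293 cells (2,000/well, medium with 10% dialyzed FBS) attached 4-5 hr, then exposed to compound overnight at 37C, 5% CO2. Blue fluorescence read at 405/460 nm, with triamterene as reference fluorophore.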
# [8] = qHTS assay to test for compound auto fluorescence at 590 nm (red) in HEK293 cells (AID 720679)
# Summary of the method: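 HEK293 cells (2,000/well, 10% dialyzed FBS) attached 4-5 hr, then dosed with compound or DMSO and incubated overnight at 37C, 5% CO2. Red fluorescence read at 540/590 nm, Rose Bengal sodium as reference fluorophore.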
# [9] = qHTS assay to test for compound auto fluorescence at 535 nm (green) in HEK293 cells (AID 720680)
# [10] = qHTS assay to test for compound auto fluorescence at 460 nm (blue) in HEK293 cell free culture (AID 720681)
# Summary of the method: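 Compounds were added to cell-free DMEM with 10% FBS and fluorescence read directly. The blue channel used 405 nm excitation and 460 nm emission, with triamterene as the reference fluorophore.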
# [11] = qHTS assay to test for compound auto fluorescence at 535 nm (green) in HEK293 cell free culture (AID 720682)
# Summary of the method: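 Steps: dispense DMEM/10% FBS into empty wells; pin in compound or DMSO; measure fluorescence at 485/535 nm. Values are fluorescein equivalents.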
# [12] = qHTS assay to test for compound auto fluorescence at 590 nm (red) in HEK293 cell free culture (AID 720683)
# Summary of the method: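 Cell-free wells of DMEM with 10% FBS received compound, and intrinsic fluorescence was read at excitation/emission 540/590 nm. Values expressed as equivalence to Rose Bengal sodium.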
# [13] = qHTS assay to test for compound auto fluorescence at 590 nm (red) in HepG2 cell free culture (AID 720684)
# Summary of the method: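 Compounds are added to culture medium (MEM, 10% FBS) lacking cells, then fluorescence is read at excitation 540 nm, emission 590 nm, with Rose Bengal sodium as the equivalency standard.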
# [14] = qHTS assay to test for compound auto fluorescence at 460 nm (blue) in HepG2 cell free culture (AID 720685)
# Summary of the method: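 Compound (23 nL) or DMSO pinned into cell-free MEM with 10% FBS; blue fluorescence read at 405/460 nm excitation/emission, expressed as auto-fluorescence equivalency to triamterene.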
# [15] = qHTS assay to test for compound auto fluorescence at 535 nm (green) in HepG2 cell free culture (AID 720686)
# [16] = qHTS assay to test for compound auto fluorescence at 460 nm (blue) in HepG2 cells (AID 720687)
# Summary of the method: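 HepG2 cells in MEM with 10% FBS, attached overnight at 37 C, were exposed to compound or DMSO for 1 hr at 37 C, 5% CO2. Blue fluorescence was read at 405/460 nm, with triamterene as reference fluorophore.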
# [17] = qHTS assay for small molecule disruptors of the mitochondrial membrane potential - cell viability (AID 720634; calls by dose curve; further: nearly all actives have a fitted effect of over 20% in size; further: potency means the concentration at half of the fitted maximal effect;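 on activity change, negative = cytotoxicity: human HepG2 liver cancer cells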)
# Summary of the method: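 Measuring cytotoxicity alongside mitochondrial potential, the screen quantified ATP by luminescence in HepG2 cells after 1 hr compound incubation and a 30 min room-temperature CellTiter-Glo step.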
# [18] = target: Glucocorticoid receptor (Homo sapiens) (UniProt P04150); assay: qHTS assay to identify small molecule agonists of the glucocorticoid receptor (GR) signaling pathway (AID 720691; active means well fitted activation curve with a large enough effect in the signal ratio in the repeat runs, not every such curve was filed as active; the % refers to the signal ratio); conditions: GR-bla HeLa, beta-lactamase reporter ratio, 18 h; activation: at 62.4 µM (top of the series)
# Summary of the method: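 Reporter read-out: fluorescence intensity following 2 h room-temperature LiveBLAzer B/G FRET substrate loading. Prior step: GR-bla HeLa cells held 4 h, then treated 18 h at 37 C.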
# Glucocorticoid receptor (Homo sapiens), sequence (P04150 whole entry, looked up): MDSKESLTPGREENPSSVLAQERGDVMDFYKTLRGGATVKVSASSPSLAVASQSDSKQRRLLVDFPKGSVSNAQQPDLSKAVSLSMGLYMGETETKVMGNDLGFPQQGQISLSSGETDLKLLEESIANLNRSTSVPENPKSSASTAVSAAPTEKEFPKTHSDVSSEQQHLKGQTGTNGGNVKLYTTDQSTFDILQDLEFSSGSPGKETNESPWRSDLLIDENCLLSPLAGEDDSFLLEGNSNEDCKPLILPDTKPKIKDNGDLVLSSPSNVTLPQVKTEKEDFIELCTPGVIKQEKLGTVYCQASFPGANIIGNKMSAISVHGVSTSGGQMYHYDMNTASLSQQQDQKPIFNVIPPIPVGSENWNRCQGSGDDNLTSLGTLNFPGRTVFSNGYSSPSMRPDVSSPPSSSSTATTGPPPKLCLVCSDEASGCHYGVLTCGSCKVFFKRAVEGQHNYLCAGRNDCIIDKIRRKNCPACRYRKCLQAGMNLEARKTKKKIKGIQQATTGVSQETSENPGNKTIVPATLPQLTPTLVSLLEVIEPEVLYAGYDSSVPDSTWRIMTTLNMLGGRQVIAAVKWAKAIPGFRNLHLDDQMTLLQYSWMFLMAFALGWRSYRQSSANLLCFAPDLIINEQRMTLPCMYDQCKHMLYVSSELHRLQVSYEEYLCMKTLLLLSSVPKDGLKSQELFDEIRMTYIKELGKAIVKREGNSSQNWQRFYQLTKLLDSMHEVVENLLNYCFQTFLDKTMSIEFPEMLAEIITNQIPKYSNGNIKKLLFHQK
structure (smiles),measurement,setting,value
CC1(C)C(C=C(Cl)Cl)C1C(=O)OC(C#N)c1ccc(F)c(Oc2ccccc2)c1 (stereo not drawn),Potency,[1],inactive
same,Potency,[2],inactive
same,Potency,[3],inactive
same,Potency,[4],54.5 µM (active)
same,outcome,[5],inactive
same,Potency,[6],inactive
same,Potency,[7],inactive
same,outcome,[8],inactive
same,outcome,[9],inactive
same,Potency,[10],inactive
same,outcome,[11],inactive
same,outcome,[12],inactive
same,outcome,[13],inactive
same,Potency,[14],inactive
same,Potency,[15],inactive
same,Potency,[16],inactive
c1ccc(Nc2ccc(Nc3ccccc3)cc2)cc1,Potency,[1],inactive
same,Potency,[3],inactive
same,Potency,[17],24.2 µM (active)
same,Potency,[4],8.6 µM (active)
same,outcome,[5],inactive
same,Potency,[6],inactive
same,Potency,[7],inactive
same,outcome,[8],inactive
same,outcome,[9],inactive
same,Potency,[10],inactive
same,outcome,[11],inactive
same,outcome,[12],inactive
same,outcome,[13],inactive
same,Potency,[14],inactive
same,Potency,[15],inactive
same,Potency,[16],inactive
same,Potency,[18],inactive
FC(F)C(F)(F)OCC(Cn1cncn1)c1ccc(Cl)cc1Cl (stereo not drawn),Potency,[1],inactive
same,Potency,[2],inactive
same,Potency,[4],48.3 µM (active)
same,outcome,[5],inactive
same,Potency,[6],inactive
same,Potency,[7],inactive
same,outcome,[8],inactive
same,outcome,[9],inactive
same,Potency,[10],inactive
same,outcome,[11],inactive
same,outcome,[12],inactive
same,outcome,[13],inactive
same,Potency,[14],inactive
same,Potency,[15],inactive
same,Potency,[16],inactive
same,Potency,[18],inactive
[F][Sn]([c]1ccccc1)([c]1ccccc1)[c]1ccccc1,Potency,[2],3.06 µM (active)
same,Potency,[3],0.486 µM (active)
same,Potency,[17],19.3 µM (active)
same,Potency,[4],0.273 µM (active)
same,outcome,[5],inactive
same,Potency,[7],inactive
same,outcome,[8],inactive
same,outcome,[9],inactive
same,Potency,[10],inactive
same,outcome,[11],inactive
same,outcome,[13],inactive
same,Potency,[14],inactive
same,Potency,[15],inactive
same,Potency,[16],inactive
CC(=O)O.CC(=O)O.CC(=O)O.CC(=O)O.CC(=O)O.CC(=O)O.CC(=O)O.O.O.[Cr].[Cr].[Cr],Potency,[2],inactive
same,Potency,[3],inactive
same,outcome,[5],inactive
same,Potency,[6],inactive
same,Potency,[7],inactive
same,outcome,[8],inactive
same,outcome,[9],inactive
same,Potency,[10],inactive
same,outcome,[11],inactive
same,outcome,[12],inactive
same,outcome,[13],inactive
same,Potency,[14],inactive
same,Potency,[15],inactive
same,Potency,[16],inactive
Clc1ccc(C(Cl)(Cl)Cl)cc1Cl,Potency,[1],inactive
same,Potency,[17],inactive
same,Potency,[4],59.8 µM (active)
same,outcome,[5],inactive
same,Potency,[7],inactive
same,outcome,[8],inactive
same,outcome,[9],inactive
same,Potency,[10],inactive
same,outcome,[11],inactive
same,outcome,[12],inactive
same,outcome,[13],inactive
same,Potency,[14],inactive
same,Potency,[15],inactive
same,Potency,[16],inactive
same,Potency,[18],inactive
CC1CCCC1,Potency,[2],inactive
same,Potency,[17],inactive
same,Potency,[18],inactive
CC(=O)[O-].CC(=O)[O-].CC(=O)[O-].[Sb+3],"activity change, negative = cytotoxicity",[2],11.3% [at 8.08 µM]
same,"activity, negative = cytotoxicity",[3],20.6% [at 8.08 µM]
same,"fluorescence, relative to Rose Bengal",[5],-0.0388% [at 3.72 µM]
same,"fluorescence, % of fluorescein control",[6],-0.114% [at 3.72 µM]
same,"fluorescence, % of triamterene",[7],-0.0361% [at 3.72 µM]
same,"fluorescence, % of fluorescent control",[8],0.24% [at 3.72 µM]
same,"fluorescence, % of fluorescein",[9],0.0079% [at 3.72 µM]
same,"fluorescence, % of fluorescent control",[10],-0.0273% [at 3.72 µM]
same,activity change,[11],-0.0203% [at 3.72 µM]
same,"fluorescence, % of Rose Bengal",[13],0.0344% [at 3.72 µM]
same,"fluorescence, % of fluorescent control",[14],-0.11% [at 3.72 µM]
same,"fluorescence, % of fluorescein control",[15],0.0057% [at 3.72 µM]
same,"fluorescence, % of fluorescent control",[16],0.0192% [at 3.72 µM]
C1=CCC=C1,Potency,[2],inactive
same,Potency,[3],inactive
same,Potency,[17],inactive
same,outcome,[5],inactive
same,Potency,[6],inactive
same,outcome,[8],inactive
same,outcome,[9],inactive
same,outcome,[11],inactive
same,outcome,[12],inactive
same,outcome,[13],inactive
same,Potency,[15],inactive
CCOP(=O)(Sc1ccccc1)Sc1ccccc1,Potency,[1],inactive
same,Potency,[3],inactive
same,Potency,[17],inactive
same,outcome,[5],inactive
same,Potency,[7],inactive
same,outcome,[8],inactive
same,outcome,[9],inactive
same,outcome,[11],inactive
same,outcome,[12],inactive
same,outcome,[13],inactive
same,Potency,[14],inactive
same,Potency,[15],inactive
same,Potency,[16],inactive
same,Potency,[18],inactive
